# Reference: PubChem BioAssay (NCATS)
# Records with an inconclusive call do not appear. Activity calls are given as the source filed them. Calls come from the whole dose curve; as a rule, active = well fitted curve in the direction sought with a large enough effect; inconclusive = small, poorly fitted or top-dose-only effect, or another doubt; inactive = no such curve, though single readings can be large; an effect the other way counts as inactive or inconclusive. Where a SMILES comes first, the peptide text is derived from it. Bridges are numbered along the chain shown (N, C = ends). [ ]: non-standard residue; d: D form. The star is where a group is joined. X1 = CCC(C)C(N)C1=NC(C(=O)*)CS1; dOrn = NCCC[C@@H](N)C(=O)O
# Assay: P-glycoprotein substrates identified in KB-3-1 adenocarcinoma cell line, qHTS therapeutic library screen (AID 1346986); note: nearly all actives have a fitted effect of over 60% in size
# Conditions: KB-3-1 parental cells viability, CellTiter-Glo, 72 h; series mostly up to 44.5 µM; activity change, negative = cytotoxicity: at the top concentration
# How it was run: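 Viability read by CellTiter-Glo after 72 h compound exposure in dose-response of KB-3-1 and KB-8-5-11 (P-gp-high) cells. Hits needed AC50 < 10 uM, >50% maximum response and curve class -1.1 to -2.4. Cherry-picks retested ± tariquidar, including pcDNA/MDR-19 HEK-293 pair.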
# % is set by controls: 0 for no effect and ±100 for the full control effect.
SMILES,outcome,"activity change, negative = cytotoxicity"
CC(/C=C/C1(O)C(C)(C)CC(O)CC1(C)O)OC1OC(CO)C(O)C(O)C1O (configuration not stated),inactive [at 17.4 µM],
C[C@]12CC[C@@H]3c4ccc(O[C@@H]5O[C@H](C(=O)O)[C@@H](O)[C@H](O)[C@H]5O)cc4CC[C@H]3[C@@H]1CCC2=O,inactive,
O=C(OCc1cccc(O)c1O[C@@H]1O[C@H](CO)[C@@H](O)[C@H](O)[C@H]1O)C1(O)C(=O)C2C=CC1C1C=CC(=O)C(O)(C(=O)OCc3cccc(O)c3O[C@@H]3O[C@H](CO)[C@@H](O)[C@H](O)[C@H]3O)C21 (some centres not stated),inactive [at 9.29 µM],
C=CC1(C)C=C2C(=O)CC3C(C)(C)CCCC3(C(=O)O)C2(O)CC1 (configuration not stated),inactive,
COc1ccc2c3c1O[C@H]1C[C@@H](O)C=C[C@@]31CCN(C)C2,inactive,
CCC(=O)NS(=O)(=O)c1ccc(-c2c(-c3ccccc3)noc2C)cc1,inactive,
C/C1=C2N=C(/C=C3N=C(/C(C)=C4\[N-][C@@](C)([C@@H]5N=C1[C@](C)(CCC(=O)NCC(C)OP(=O)(O)O[C@H]1[C@@H](O)[C@@H](n6cnc7cc(C)c(C)cc76)O[C@@H]1CO)[C@H]5CC(N)=O)[C@@](C)(CC(N)=O)[C@@H]4CCC(N)=O)[C@@](C)(CC(N)=O)[C@@H]\3CCC(N)=O)C(C)(C)[C@@H]/2CCC(N)=O.CC(=O)O.[Co] (some centres not stated),,-19.4% (inactive)
CCC(C)C(N)C1=NC(C(=O)N[C@@H](CC(C)C)C(=O)N[C@H](CCC(=O)O)C(=O)N[C@H](C(=O)N[C@H]2CCCCNC(=O)[C@H](CC(N)=O)NC(=O)[C@@H](CC(=O)O)NC(=O)[C@H](Cc3cnc[nH]3)NC(=O)[C@@H](Cc3ccccc3)NC(=O)[C@H]([C@@H](C)CC)NC(=O)[C@@H](CCCN)NC2=O)[C@@H](C)CC)CS1 (some centres not stated) (X1-L[dE]IK[dOrn]I[dF]H[dD]N; lactam 4-C),inactive [at 17.4 µM],
CC(=O)OC1C=C(C(=O)O)C2(CO)CCC(C)C(C)(CCc3ccoc3)C2C1 (configuration not stated),inactive [at 17.4 µM],
C[C@H]1CN(C[C@H](Cc2ccccc2)C(=O)NCC(=O)O)CC[C@@]1(C)c1cccc(O)c1,inactive,
COc1cccc(-n2nc(C(=O)O)cc2-c2ccc(C3CCCCC3)c(Cl)c2)c1,inactive,

# Assay: P-glycoprotein substrates identified in KB-8-5-11 adenocarcinoma cell line, qHTS therapeutic library screen (AID 1346987); note: nearly all actives have a fitted effect of over 65% in size
# Conditions: KB-8-5-11 (P-gp overexpressing) viability, CellTiter-Glo, 72 h; series mostly up to 44.5 µM; activity change, negative = cytotoxicity: at the top concentration
# How it was run: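 Luminescence from CellTiter-Glo, read 5 min after addition, quantified survival of KB-8-5-11 (P-gp-overexpressing) cells exposed to compounds for 72 h. AC50 was derived from concentration-response curves.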
SMILES,Potency,"activity change, negative = cytotoxicity",outcome
CCOc1ccc(-c2ccc(Cn3c(CC(C)(C)C(=O)O)c(SC(C)(C)C)c4cc(OCc5ccc(C)cn5)ccc43)cc2)cn1,inactive,,
COCC(=O)N1CCc2cc(-c3csc(NC(=O)c4cc(OC)cc(OC)c4)n3)ccc21,,9.41% (inactive),
CC(=O)OC[C@@]12[C@@H](OC(C)=O)C[C@@H](C)[C@](C)([C@@H]3C[C@H]4C=CO[C@H]4O3)[C@H]1CCC[C@]21CO1,,8.19% [at 17.3 µM] (inactive),
CC(=O)OCCC(C)CCC1C(C)(O)CCC2C(C)(C)CCCC21C (configuration not stated),,,inactive
CC[C@H](/C=C/[C@@H](C)[C@H]1CC[C@H]2[C@@H]3CC=C4C[C@@H](O)CC[C@]4(C)[C@H]3CC[C@]12C)C(C)C,,0.93% [at 5.11 µM] (inactive),
O=C(/C=C/c1ccccc1)OCC1=CC[C@@H]2C(C(=O)O)=CO[C@@H](O[C@@H]3O[C@H](CO)[C@@H](O)[C@H](O)[C@H]3O)[C@H]12,,,inactive [at 17.3 µM]
O=c1ccn(C2OC(CO)C(O)C2O)c(=O)[nH]1 (configuration not stated),,2.64% (inactive),
C=C[C@H]1[C@H](O[C@@H]2O[C@H](CO[C@@H]3OC[C@](O)(CO)[C@H]3O)[C@@H](O)[C@H](O)[C@H]2O)OC=C2C(=O)OCC[C@H]21,,,inactive [at 17.3 µM]
O=C(NCc1ccc(OC(F)(F)F)cc1)C1c2ccccc2C(=O)N1C1CCOCC1 (configuration not stated),,-12.7% (inactive),
CC1(C)CC[C@]2(C(=O)O[C@@H]3O[C@H](CO)[C@@H](O)[C@H](O)[C@H]3O)CC[C@]3(C)C(=CCC4[C@@]5(C)C[C@@H](O)[C@H](O)[C@@](C)(CO)C5CC[C@]43C)C2C1 (some centres not stated),,6.32% [at 17.3 µM] (inactive),
COc1cc(C2c3cc(O)c(OC)cc3CC(CO)C2CO)ccc1O (configuration not stated),,-3.72% (inactive),
CCn1c2ccccc2c2cc(CNC)ccc21,,-8.6% (inactive),
COc1cc([C@H]2OC[C@]3(OC(C)=O)[C@@H](c4ccc(O[C@@H]5O[C@H](CO)[C@@H](O)[C@H](O)[C@H]5O)c(OC)c4)OC[C@H]23)ccc1O,,,inactive [at 17.3 µM]
COc1cc(COC2OC(CO)C(O)C(O)C2O)cc(OC)c1O (configuration not stated),,4.13% (inactive),
c1ccc(Nc2nc3c(s2)CCCc2[nH]ncc2-3)nc1,,2.92% (inactive),
COC(=O)C1=COC(O[C@@H]2O[C@H](CO)[C@@H](O)[C@H](O)[C@H]2O)/C(=C\COC(=O)c2ccc(OC3OC(CO)C(O)C(O)C3O)c(OC)c2)C1CC(=O)OCCc1ccc(O)cc1 (some centres not stated),,,inactive [at 9.29 µM]
